# Assay outcomes (PubChem BioAssay)
# Shown are actives, neighbours in structure and some others; about 2.4% of the full set was active somewhere.
# D2 PAM-1 = human D2 receptor positive allosteric modulation | DiscoveRx D2 beta-arrestin cells, luminescence, 90 min; 100% = 57 uM dopamine signal | potentiation, % (no concentration beside the values) | 0.23% of 360,000 active; in the data active means potentiation above about 50%; inconclusive means mostly about 30% to 49%
# Target sequence (P14416 whole entry, looked up): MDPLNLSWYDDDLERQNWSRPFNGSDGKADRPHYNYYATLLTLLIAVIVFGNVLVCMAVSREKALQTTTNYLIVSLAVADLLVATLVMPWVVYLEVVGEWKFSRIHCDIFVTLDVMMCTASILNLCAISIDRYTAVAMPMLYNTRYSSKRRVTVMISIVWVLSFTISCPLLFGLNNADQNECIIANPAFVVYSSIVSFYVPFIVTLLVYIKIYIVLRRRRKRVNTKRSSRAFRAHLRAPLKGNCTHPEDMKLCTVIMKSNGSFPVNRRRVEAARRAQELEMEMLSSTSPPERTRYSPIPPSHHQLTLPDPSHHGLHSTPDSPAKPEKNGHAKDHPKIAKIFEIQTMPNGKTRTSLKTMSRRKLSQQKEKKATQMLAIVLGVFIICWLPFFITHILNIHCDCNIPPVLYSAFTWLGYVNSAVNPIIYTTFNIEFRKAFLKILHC
#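 PathHunter beta-arrestin assay in DiscoveRx D2 cells. Compounds were added with an EC20 of dopamine (50 nM final) for 90 min at 37 deg C. Luminescence was read 1 h after detection reagent, with 57 uM dopamine as the EC100 control.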
# D2 PAM-2 = D2 dopamine receptor (human) potentiation | HEK293 T-REx D2, calcium flux, EC20 dopamine potentiation | P14416 | 0.34% of 340,000 active | potentiation, % at 10 µM;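 active means potentiation over 3 SD above the plate norm, cut at about 30% in these data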; further: 0% is about no effect
#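 Tetracycline-induced HEK293 T-REx cells force-coupled to calcium signalling expressed D2; compounds were pin-added after a 10 s baseline, read kinetically 180 s, then an EC20 dopamine challenge followed with a further 180 s calcium read.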
# D2 antagonist = D2 dopamine receptor (human) antagonism; AID 485344; inhibition, % at 10 µM; HEK293 TREx D2 cells, calcium flux, dopamine EC80; 2% of 340,000 active; P14416; in the data active means inhibition above about 30%; inactive means below that, where a call was filed; further: 0% is about no effect
#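 Overnight-induced (tetracycline, 30 C) HEK293 T-REx cells carrying force-coupled D2 receive a no-wash calcium dye, then compound, then EC80 dopamine at 180 s; signals are read kinetically throughout.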
# D2 ag-1 = D2 dopamine receptor (human) agonism | P14416 | HEK293 T-REx D2 cells, calcium flux agonist mode | activation, % at 2 µM | 0.53% of 340,000 active;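 active means activation over 3 SD above normal in the single-dose calcium agonist read, cut at about 30% in these data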; further: 0% is about no effect
#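 Calcium-flux readout, 1 cycle/sec over 180 s following compound pin transfer, in inducible HEK293 Trex D2 cells (force-coupled); dopamine controls included. Positive calcium responses during this window marked compounds as potential agonists.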
# D2 ag-2 = activates the human D2 dopamine receptor | activation, % (test concentration not listed) | 0.084% of 360,000 active | DiscoveRx PathHunter D2 beta-arrestin, luminescence, 90 min; 100% = 57 uM dopamine signal; in the data active means activation above about 40%; inconclusive means between about 15% and that limit
#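 DiscoveRx PathHunter D2 beta-arrestin cells (2,100/well) attached overnight, then compound-stimulated 90 min at 37 C in HBSS/10 mM HEPES/0.1% Tween-20 buffer; beta-galactosidase complementation read by luminescence after 1 h at ambient temperature. Dopamine 57 uM final (EC100) as control.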
# D3 ag = confirmation of human D3 dopamine receptor agonists, beta-arrestin. AID 720506. Potency, µM (doses to about 76.9 µM), for inactives: at the top dose activation, hits mostly activators. shares compounds with D2 ag-1. 4% of 2,300 active. DiscoveRx D3 beta-arrestin cells, luminescence, 90 min;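 further: potency means the concentration at half of the fitted maximal effect; 100% = dopamine control response; nearly all actives have a fitted effect of over 70% in size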
# D2 ag-3 = D2 receptor agonism, beta-arrestin counterscreen; shares compounds with D2 ag-1; DiscoveRx PathHunter D2 beta-arrestin, luminescence, 90 min; response scale: percent relative to full dopamine signal; Potency, µM (titrated, usually from 76.9 µM), for inactives: at the highest dose activation, most hits filed as activators; 5.9% of 2,300 active; AID 720507; further: potency means the concentration at half of the fitted maximal effect; % of control where 0% means no effect; nearly all actives have a fitted effect of over 70% in size
# * = called active by the depositor; ? = inconclusive; / = no result given. Unless noted, the call rests on the fitted dose curve; in most records, active means well fitted activation curve with a large enough effect; inconclusive means small, poorly fitted or top-dose-only effect; inactive means flat fitted curve, though single readings scatter.
SMILES,D2 PAM-1,D2 PAM-2,D2 antagonist,D2 ag-1,D2 ag-2,D3 ag,D2 ag-3
CC(OC(=O)c1cc[n+]([O-])cc1)C(=O)Nc1ccc(C(N)=O)cc1 (stereo not given),-13.1,-5.5,27.6,1.2,2.5,-1.4%,-3.9%
Cc1ccccc1N(CC(N)=O)S(C)(=O)=O,-13.5,3.8,-1.1,0.5,0.9,/,/
CCOc1ccc(N2C(=O)CC(NC3CCN(C(=O)c4ccc(F)cc4)CC3)C2=O)cc1 (stereo not given),13.4,2.1,37.9*,0.3,-1.5,4.3%,-1.2%
Cc1cc(C(=O)COC(=O)/C=C/c2ccc(F)cc2)c(C)n1C,-13.6,4.8,2.5,0.1,-1.0,/,/
COc1ccc(-n2c(C)cc(C)c(C(C)=O)c2=S)cc1,1.4,-19.0,0.6,53.5*,-1.0,-4.3%,-1.9%
CCOC(=O)c1ccc(NC(=O)CN2CCN(c3ccccc3)CC2)cc1,19.1,-17.3,61.7*,64.7*,?,?,?
CC1COc2ccccc2N1C(=O)c1ccccc1Cl (stereo not given),0.9,-5.0,23.3,40.7*,?,-5.4%,15.9%
OCCC1CN(C/C=C/c2ccco2)CCN1Cc1ccccc1 (stereo not given),-25.4,-7.3,19.1,12.7,0.1,4.2%,1.0%
CC(CCc1ccccc1)NCc1ccc(Cl)cc1Cl (stereo not given),1.3,-26.4,45.0*,51.8*,13.8,16.4%,9.8%
CC(OC(=O)COc1ccc(C#N)cc1)C(=O)c1ccccc1 (stereo not given),0.6,2.9,31.9*,-0.4,3.4,-1.8%,-3.8%
COC(=O)c1ccccc1-c1ccc(/C=N/NC(=O)c2cc3ccccc3o2)o1,-27.9,-17.3,-13.9,0.4,-1.7,/,/
CC(=O)c1ccc(NC(=O)C(C)N2CCN(C/C=C/c3ccccc3)CC2)cc1 (stereo not given),-24.2,-13.7,47.0*,19.7,5.1,?,2.4%
COC(=O)C1=C(C(=O)c2ccc(C)cc2)C(c2ccc(O)c(OC)c2)n2nnnc2N1 (stereo not given),14.6,-2.7,15.0,0.8,-2.9,/,/
O=C(NC(=O)N1CCN(c2cccc(Cl)c2)CC1)c1ccccc1,-19.5,4.8,2.9,-1.6,0.9,/,/
CC(C)c1ccc2oc(-c3ccc(NC(=O)c4cccc(Br)c4)cc3)nc2c1,/,1.0,/,-0.2,/,/,/
O=C(c1oc(=O)c2ccccc2c1-c1ccccc1)N1CCC(O)CC1,-7.9,3.9,24.3,-0.8,-9.3,-7.9%,-5.6%
C=CCn1c(-c2cc(OC)cc(OC)c2)n[nH]c1=S,-4.5,3.3,-17.1,0.4,1.2,/,/
CCOc1ccc(NC(=O)c2c(C)nn(-c3ccc(F)cc3)c2-n2cccc2)cc1,/,-0.7,/,0.2,/,/,/
Cc1nc2nc(NCc3ccccc3Cl)[nH]n2c(=O)c1Cc1ccccc1,/,4.3,/,-1.0,/,/,/
O=C1c2cccc3cccc(c23)C(=O)N1c1ccc(O)cc1,-1.2,-2.1,3.5,0.4,3.1,/,/
Cc1ccn2c(NC3CCCCC3)c(C(C)C)nc2c1,-3.4,5.7,1.0,0.0,0.2,/,/
O=c1cc(-c2ccccc2)n2c(SCc3ccc(Br)cc3)nnc2[nH]1,/,5.9,/,0.2,/,/,/
Cc1ccc(NC(=O)C[n+]2cc(-c3ccccc3)n3c2CCC3)c(C)c1,-5.1,-20.1,65.4*,81.2*,0.6,-23.3%,0.1%
CCOC(=O)c1sc(NC(=O)c2c(CC)noc2C)nc1C,0.0,-10.3,-0.3,0.1,-0.5,-1.8%,-0.9%
COc1ccc(-c2cn(Cc3ccc4c(c3)C(=O)c3ccccc3C4=O)nn2)cc1,-0.6,-1.4,12.8,1.3,2.5,39.8µM*,35.5µM*
SMILES,D2 PAM-1,D2 PAM-2,D2 antagonist,D2 ag-1,D2 ag-2,D3 ag,D2 ag-3
CCOC(=O)c1ccc(-n2cccc2/C=C2\NC(=O)NC2=O)cc1,/,-14.2,7.0,-0.6,/,2.3%,1.9%
Nc1ccc(-c2ncc(-c3ccccc3)o2)cc1,-3.8,-3.7,-0.1,-2.0,2.2,/,/
O=C(Nc1ccc2nc(SCC(=O)N3CCCc4ccccc43)sc2c1)c1cccc(Cl)c1,/,21.4,/,-1.9,/,/,/
O=C(c1ccco1)N1CCN(CCOCCOc2cccc3ccccc23)CC1,19.7,-17.5,77.4*,66.2*,?,7.94µM*,25.1µM*
O=C(O)C1C2C=CC(C2)C1C(=O)NCCc1ccccc1 (stereo not given),15.0,-12.2,22.7,52.7*,8.4,-0.1%,0.3%
Cc1cc(Br)ccc1NC(=O)CN(C)C(=O)c1ccc(-n2cncn2)c([N+](=O)[O-])c1,-4.5,-1.2,-26.9,-0.6,4.0,-0.9%,1.3%
O=C(CN1CCCCC1)Nc1ccc(C(F)(F)F)cc1Cl,1.0,-1.4,-28.7,-0.6,-2.1,/,/
O=C(Nc1ccn(CC(=O)N2CCN(c3ccccn3)CC2)c(=O)n1)OCc1ccccc1,2.2,8.0,-2.8,0.1,-2.4,-2.5%,0.4%
Clc1ccc(OCCCN2CCCC2)cc1Cl,-12.1,-24.3,7.5,-0.3,2.7,/,/
COc1ccc(-c2nc(C)c(CCNC(=O)c3ccccc3Br)s2)cc1OC,/,5.4,/,/,/,/,/
O=C(CCS(=O)(=O)c1cccc2nsnc12)N1CCN(C(=O)c2ccco2)CC1,-9.7,-6.0,11.4,0.0,-6.7,/,/
COc1cccc(CNS(=O)(=O)c2ccc3c(c2)C(C(C)C)C(=O)N3)c1 (stereo not given),/,4.8,/,0.3,/,/,/
CC(C)(C)C(=O)Nc1ccc(F)cc1[N+](=O)[O-],-12.7,-1.6,7.1,32.3*,-3.0,?,0.7%
COc1ccc(/C=C\c2onc(C)c2S(=O)(=O)N2CCC(C(=O)Nc3ccc(C)cc3C)CC2)cc1,/,16.9,/,0.1,/,/,/
O=C(NCC(c1ccco1)N1CCN(c2ccccc2F)CC1)C(=O)NC1CC1 (stereo not given),29.0,-0.8,32.7*,23.2,1.6,?,?
COC(=O)CN(C)C(=O)CC1C(=O)NCCN1CC(C)(C)C (stereo not given),-2.6,-11.8,-2.9,40.2*,-1.9,-4.6%,-1.2%
CC(C)(C)OC(=O)N1CCC[C@H]1C(=O)Nc1ccc(Br)cc1,-11.5,-3.5,9.9,-0.6,1.7,/,/
Cn1c(C(=O)NCCCN2CCN(c3ccccc3F)CC2)cc2c(=O)[nH]c3ccccc3c21,14.3,-23.5,104.6*,71.3*,?,9.6%,29.1%
